The panel holds about 83,000 compounds, 20% with a hit somewhere; the sample as a whole holds those more often.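 Single-concentration screen, 48 h exposure, 96-well plates. Endpoint: percent growth. Below 10 = active.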 A number with no mark means an inactive call. Activity calls are given as the source filed them.
Key:
Assay in all cases: NCI-60 one-dose screen, 48 h (100 = growth as untreated, 0 = no growth, -100 = all killed)
Conditions in all cases: 10 µM unless noted
[1] = system: T-47D breast
[2] = system: BT-549 breast
[3] = system: MDA-MB-435 melanoma
[4] = system: SW-620 colon
[5] = system: MCF7 breast
[6] = system: HCT-116 colon
[7] = system: HCC-2998 colon
[8] = system: KM12 colon

Row | Compound | growth [1] | growth [2] | growth [3] | growth [4] | growth [5] | growth [6] | growth [7] | growth [8]
1 | COc1ccc(-c2nc3ccc(-c4nc5ccc(N6CCN(c7ccncc7)CC6)cc5[nH]4)cc3[nH]2)cc1OC | 6.91% (active) | 39.4% | 31.4% | 35.6% | 12.3% | 17.8% | 34.9% | 92.8%
2 | O=C1CC(=NCC(=O)n2c(-c3ccccc3)nc3ccccc32)NN1 | 89.4% | 107% | 105% | 100% | 72.7% | 94.6% | 109% | 101%
3 | CN(C)CCN1C(=O)c2cccc3c(N)ccc(c23)C1=O | -2.59% (active) | 89.9% | 39.6% | 26.6% | -11.3% (active) | 15.9% | 48.1% | 28.1%
4 | CCOC(=O)c1c(C(=O)OCC)c2cc(-c3ccn4c(C(=O)c5ccccc5)c(C(=O)OCC)c(C(=O)OCC)c4c3)ccn2c1C(=O)c1ccccc1 | 82.5% | 93.4% | 99.9% | 105% | 92.9% | 103% | 95.2% | 87.7%
5 | CCOC(=O)c1sc2nc(-c3cccc(OC)c3)nc(N3CCOCC3)c2c1C | 92.8% | 94.9% | 96.9% | 110% | 90.4% | 96.6% | 99.6% | 97.5%
6 | COc1cccc(/C=N/NC(=O)c2ccccc2Nc2ccnc(C(F)(F)F)c2)c1O | 17.6% | 25.8% | 31.9% | 31.9% | 3.13% (active) | 12.8% | 51.2% | 38.8%
7 | Cc1ncc(C(=O)Nc2ccc(CN3CCN(C)CC3)c(C(F)(F)F)c2)cc1C#Cc1cnc2cccnn12 | 40% | -10.8% (active) | -54.1% (active) | -5.14% (active) | 2.92% (active) | 0.541% (active) | 11.1% | -0.978% (active)
8 | COC[C@H](C)n1c(C2CCOCC2)nc2cnc3cc(-c4c(C)noc4C)c(OC)cc3c21 | 37.9% | 69.2% | 44.5% | 64.3% | 22.5% | 46.8% | 56.6% | 54%
9 | c1csc(C2=NN3C(C2)c2ccccc2OC3c2ccncc2)c1 (stereo not given) | 93.2% | 92.4% | 99.6% | 103% | 77.3% | 102% | 96.3% | 92.2%
10 | N#Cc1c(-c2ccc(Cl)cc2)nc(N/N=C/c2cccc(Br)c2)nc1N1CCOCC1 | 67.5% | 101% | 104% | 31.5% | 72.5% | 61.5% | 96.1% | 94.9%
11 | NC(=O)c1cc(Br)ccc1NC(=O)/C=C/c1ccccc1 | 36.4% | 90.1% | -7.27% (active) | 29.1% | 19.9% | 38% | 64.4% | 20.7%
12 | COC(=O)c1ccc2oc(NC(=O)c3ccc(Nc4ccc([N+](=O)[O-])cc4C)c([N+](=O)[O-])c3)nc2c1 | 96% | 110% | 100% | 103% | 97.6% | 106% | 101% | 103%
13 | Cn1c(=O)c2c(nc3n(-c4ccc(Cl)cc4Cl)c(Sc4nc(-c5ccccc5)c(C#N)c(=O)[nH]4)cn23)n(C)c1=O | 11.3% | 72.6% | 69.1% | 30% | 52.1% | 18.6% | 78.3% | 84.9%
14 | N#C/C(=C\c1ccc(-c2cc(C(F)(F)F)ccc2Cl)o1)c1nc(-c2ccco2)cs1 | 80.1% | 114% | 102% | 103% | 45.3% | 104% | 104% | 99.9%
15 | O=C(/C=C/c1ccc(C(F)(F)F)cc1)Nc1ccc(C=C2c3ccccc3C(=O)c3ccccc32)cc1 | 50.3% | 57.6% | 6.92% (active) | 65.3% | 46.5% | 38.3% | 78.3% | 25.9%
16 | COC(=O)c1ccc(NC(=O)c2ccc(-c3cccc([N+](=O)[O-])c3)o2)cc1 | 96.4% | 98.9% | 101% | 101% | 76.8% | 96% | 102% | 102%
17 | Cn1ccnc1C(=O)/C=C/c1ccc(CC(=O)Nc2ccccc2)cc1 | 15.2% | 22.4% | 13.5% | 2.2% (active) | 12% | 18.2% | 29% | 3.7% (active)
18 | CSc1nc(Nc2cccc(NC(=O)CCl)c2)c(C#N)c(-c2cccc([N+](=O)[O-])c2)n1 | 12.2% | 14.3% | 45.3% | 7.84% (active) | 0% (active) | -6.05% (active) | 105% | 88.5%
19 | O=[N+]([O-])c1cnc(N2CCN(CC3CC3)CC2)nc1N1CCN(CC2CC2)CC1 | 100% | 88.9% | 98.1% | 90.9% | 96.4% | 86% | 99% | 100%
20 | CCCOc1cc2ccccc2cc1C(=O)Nc1nc(N)c2c(ccc3nccc32)[nH]1 | -51% (active) | -41% (active) | -94.5% (active) | -80.4% (active) | -52.3% (active) | -58.9% (active) | -68.3% (active) | -72.8% (active)
21 | Cc1nn(-c2ccc(F)cc2)c2ncnc(Nc3ccc(NC(=O)Nc4ccc(Cl)c(C(F)(F)F)c4)cc3)c12 | 2.53% (active) | 57.9% | 40.1% | 19.9% | 12.8% | 32.1% | 22.2% | 14.7%
22 | COc1cccc(-c2nn(C(C)(C)C)cc2-c2ccnc(NCCCNS(=O)(=O)c3cccc4ccccc34)c2)c1 | 102% | 108% | 102% | 106% | 98.6% | 98.7% | 114% | 99.5%
23 | O=C1OC(c2ccccc2)C(O)=C1c1ccccc1 (stereo not given) | 111% | 111% | 105% | 110% | 95.4% | 107% | 127% | 95.7%
24 | CN1CCN(Cc2ccc(NC(=O)c3cncc(C#Cc4cncn5ccnc45)c3)cc2C(F)(F)F)CC1 | 98.9% | 60.8% | 36.2% | 32.2% | 55.9% | 7.73% (active) | 47.6% | 19.7%
25 | COc1cccc(-c2nn(C(C)(C)C)cc2-c2ccnc(NCCCNS(=O)(=O)c3ccc(C)cc3)c2)c1 | 98.1% | 101% | 104% | 103% | 102% | 96.7% | 113% | 101%
26 | CCOC(=O)C(C)(C#N)C1C=CCCC1 (stereo not given) | 84.5% | 111% | 100% | 91.2% | 92.7% | 93.2% | 43.5% | 90.5%
27 | CC1C(/C=N/Nc2ccccc2)C(C#N)(C#N)C1(C#N)C#N (stereo not given) | 79.3% | 77.4% | 62.5% | 60.2% | 82.4% | 67.3% | 86% | 62.5%
28 | COc1cc(-c2nn(-c3ccc(Br)cc3)cc2C(=O)O)ccc1O | 98.5% | 98.8% | 97% | 105% | 81.5% | 97.9% | 108% | 94.8%
29 | CC(C)C[C@@H](NC(=O)[C@@H](Cc1ccccc1)NC(=O)c1cnccn1)B1Oc2ccc(C[C@H](NC(=O)[C@H](Cc3ccc4c(c3)OB([C@@H](CC(C)C)NC(=O)[C@@H](Cc3ccccc3)NC(=O)c3cnccn3)O4)NC(=O)[C@@H](N)CC3CCC4OB([C@@H](CC(C)C)NC(=O)[C@@H](CC5CCCCC5)NC(=O)C5CNCCN5)OC4C3)C(=O)NCCCC[C@@H]3NC(=O)[C@@H](Cc4ccccc4)NC(=O)[C@H](CC(=O)O)NC(=O)CNC(=O)[C@H](CCCNC(=N)N)NC3=O)cc2O1 (stereo not given in full) | -57.8% (active) | -66.8% (active) | -74.7% (active) | -49.5% (active) | -43.9% (active) | -69.2% (active) | -95.7% (active) | -51.5% (active)
30 | CN(C)CCCNc1c2ccccc2nc2ccccc12 | 68.5% | 72.6% | 96.1% | 103% | 92% | 99% | 107% | 97.3%

— PubChem BioAssay (NCI)
